Where a name gives a salt, the structure may show the parent alone.
Key:
Assay in all cases: phenotypically active (imaging signature differs from DMSO and reproducible) at any of 0.3-9 uM (binary (1 = active, 0 = inactive)); higher = active
Conditions in all cases: treatment time: 24 h
A549-ACTB-RAB5A = tested on: A549-ACTB-RAB5A
Procedure, shortened: (§1)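 The reporter lines, fifteen in total and built by gene editing in A549, HepG2 and WPMY1 cells, used BFP for segmentation alongside GFP and RFP/FusionRed markers. Each was treated at 0.3, 1, 3 or 9 µM for 24 h in four wells and then imaged live, with live-cell features normalised to solvent control wells. Deviation meant ≥3 of 4 wells beyond the 95th percentile of control Euclidean distances; reproducibility meant a median replicate Pearson correlation above the 95th percentile of non-replicates. Only conditions meeting both were scored as phenotypically active.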

A549-CANX-COX4 = tested on: A549-CANX-COX4
Procedure, shortened: as §1

A549-GM130-SQSTM1 = tested on: A549-GM130-SQSTM1
Procedure, shortened: as §1

A549-TP53BP1-CLTA = tested on: A549-TP53BP1-CLTA
Procedure, shortened: as §1

A549-TUBA1B-RELA = tested on: A549-TUBA1B-RELA
Procedure, shortened: as §1

HepG2-ACTB-RAB5A = tested on: HepG2-ACTB-RAB5A
Procedure, shortened: as §1

HepG2-CANX-COX4 = tested on: HepG2-CANX-COX4
Procedure, shortened: as §1

HepG2-GM130-SQSTM1 = tested on: HepG2-GM130-SQSTM1
Procedure, shortened: as §1

HepG2-TP53BP1-CLTA = tested on: HepG2-TP53BP1-CLTA
Procedure, shortened: as §1

HepG2-TUBA1B-RELA = tested on: HepG2-TUBA1B-RELA
Procedure, shortened: as §1

WPMY1-ACTB-RAB5A = tested on: WPMY1-ACTB-RAB5A
Procedure, shortened: as §1

WPMY1-CANX-COX4 = tested on: WPMY1-CANX-COX4
Procedure, shortened: as §1

WPMY1-GM130-SQSTM1 = tested on: WPMY1-GM130-SQSTM1
Procedure, shortened: as §1

WPMY1-TP53BP1-CLTA = tested on: WPMY1-TP53BP1-CLTA
Procedure, shortened: as §1

WPMY1-TUBA1B-RELA = tested on: WPMY1-TUBA1B-RELA
Procedure, shortened: as §1

Measured: phenotypically active

COc1cc(C#N)ccc1S(=O)(=O)Nc1ccc2c(c1)cc(C)c(=O)n2C
inactive: A549-ACTB-RAB5A 0 | A549-CANX-COX4 0 | A549-GM130-SQSTM1 0 | A549-TP53BP1-CLTA 0 | A549-TUBA1B-RELA 0 | HepG2-ACTB-RAB5A 0 | HepG2-CANX-COX4 0 | HepG2-GM130-SQSTM1 0 | HepG2-TP53BP1-CLTA 0 | HepG2-TUBA1B-RELA 0 | WPMY1-ACTB-RAB5A 0 | WPMY1-CANX-COX4 0 | WPMY1-GM130-SQSTM1 0 | WPMY1-TP53BP1-CLTA 0 | WPMY1-TUBA1B-RELA 0

O=C(CCc1ccc(O)cc1)c1c(O)cc(O)cc1O[C@@H]1O[C@H](CO)[C@@H](O)[C@H](O)[C@H]1O [Phloridzin]
inactive: A549-ACTB-RAB5A 0 | A549-CANX-COX4 0 | A549-GM130-SQSTM1 0 | A549-TP53BP1-CLTA 0 | A549-TUBA1B-RELA 0 | HepG2-ACTB-RAB5A 0 | HepG2-CANX-COX4 0 | HepG2-GM130-SQSTM1 0 | HepG2-TP53BP1-CLTA 0 | HepG2-TUBA1B-RELA 0 | WPMY1-ACTB-RAB5A 0 | WPMY1-CANX-COX4 0 | WPMY1-GM130-SQSTM1 0 | WPMY1-TP53BP1-CLTA 0 | WPMY1-TUBA1B-RELA 0

NCC[C@H](O)C(=O)N[C@H]1C[C@@H](N)[C@H](O[C@H]2O[C@H](CN)[C@@H](O)[C@H](O)[C@H]2O)[C@@H](O)[C@@H]1O[C@H]1O[C@H](CO)[C@@H](O)[C@H](N)[C@H]1O [Amikacin hydrate]
inactive: A549-ACTB-RAB5A 0 | A549-CANX-COX4 0 | A549-GM130-SQSTM1 0 | A549-TP53BP1-CLTA 0 | A549-TUBA1B-RELA 0 | HepG2-ACTB-RAB5A 0 | HepG2-CANX-COX4 0 | HepG2-GM130-SQSTM1 0 | HepG2-TP53BP1-CLTA 0 | HepG2-TUBA1B-RELA 0 | WPMY1-ACTB-RAB5A 0 | WPMY1-CANX-COX4 0 | WPMY1-GM130-SQSTM1 0 | WPMY1-TP53BP1-CLTA 0 | WPMY1-TUBA1B-RELA 0

CCc1c(C)[nH]c2c1C(=O)C(CN1CCOCC1)CC2 (stereo not given) [molindone]
inactive: A549-ACTB-RAB5A 0 | A549-CANX-COX4 0 | A549-GM130-SQSTM1 0 | A549-TP53BP1-CLTA 0 | A549-TUBA1B-RELA 0 | HepG2-ACTB-RAB5A 0 | HepG2-CANX-COX4 0 | HepG2-GM130-SQSTM1 0 | HepG2-TP53BP1-CLTA 0 | HepG2-TUBA1B-RELA 0 | WPMY1-ACTB-RAB5A 0 | WPMY1-CANX-COX4 0 | WPMY1-GM130-SQSTM1 0 | WPMY1-TP53BP1-CLTA 0 | WPMY1-TUBA1B-RELA 0

C[N+](C)(C)CCOC(N)=O [Carbamoylcholine chloride]
inactive: A549-ACTB-RAB5A 0 | A549-CANX-COX4 0 | A549-GM130-SQSTM1 0 | A549-TP53BP1-CLTA 0 | A549-TUBA1B-RELA 0 | HepG2-ACTB-RAB5A 0 | HepG2-CANX-COX4 0 | HepG2-GM130-SQSTM1 0 | HepG2-TP53BP1-CLTA 0 | HepG2-TUBA1B-RELA 0 | WPMY1-ACTB-RAB5A 0 | WPMY1-CANX-COX4 0 | WPMY1-GM130-SQSTM1 0 | WPMY1-TP53BP1-CLTA 0 | WPMY1-TUBA1B-RELA 0

O=C(c1cccc(Br)c1)N1CCC(N2CCCC2)CC1 [UNC 926 hydrochloride]
inactive: A549-ACTB-RAB5A 0 | A549-CANX-COX4 0 | A549-GM130-SQSTM1 0 | A549-TP53BP1-CLTA 0 | A549-TUBA1B-RELA 0 | HepG2-ACTB-RAB5A 0 | HepG2-CANX-COX4 0 | HepG2-GM130-SQSTM1 0 | HepG2-TP53BP1-CLTA 0 | HepG2-TUBA1B-RELA 0 | WPMY1-ACTB-RAB5A 0 | WPMY1-CANX-COX4 0 | WPMY1-GM130-SQSTM1 0 | WPMY1-TP53BP1-CLTA 0 | WPMY1-TUBA1B-RELA 0

CC(C(=O)O)c1cccc(C(=O)c2ccccc2)c1 (stereo not given) [ketoprofen]
inactive: A549-ACTB-RAB5A 0 | A549-CANX-COX4 0 | A549-GM130-SQSTM1 0 | A549-TP53BP1-CLTA 0 | A549-TUBA1B-RELA 0 | HepG2-ACTB-RAB5A 0 | HepG2-CANX-COX4 0 | HepG2-GM130-SQSTM1 0 | HepG2-TP53BP1-CLTA 0 | HepG2-TUBA1B-RELA 0 | WPMY1-ACTB-RAB5A 0 | WPMY1-CANX-COX4 0 | WPMY1-GM130-SQSTM1 0 | WPMY1-TP53BP1-CLTA 0 | WPMY1-TUBA1B-RELA 0

COc1ccc([C@H]2CNC(=O)C2)cc1OC1CCCC1 [(S)-(+)-Rolipram]
inactive: A549-ACTB-RAB5A 0 | A549-CANX-COX4 0 | A549-GM130-SQSTM1 0 | A549-TP53BP1-CLTA 0 | A549-TUBA1B-RELA 0 | HepG2-ACTB-RAB5A 0 | HepG2-CANX-COX4 0 | HepG2-GM130-SQSTM1 0 | HepG2-TP53BP1-CLTA 0 | HepG2-TUBA1B-RELA 0 | WPMY1-ACTB-RAB5A 0 | WPMY1-CANX-COX4 0 | WPMY1-GM130-SQSTM1 0 | WPMY1-TP53BP1-CLTA 0 | WPMY1-TUBA1B-RELA 0

CC1(C)CCC(C)(C)c2cc(C3(c4ccc(C(=O)O)cc4)OCCO3)ccc21
inactive: A549-ACTB-RAB5A 0 | A549-CANX-COX4 0 | A549-GM130-SQSTM1 0 | A549-TP53BP1-CLTA 0 | A549-TUBA1B-RELA 0 | HepG2-ACTB-RAB5A 0 | HepG2-CANX-COX4 0 | HepG2-GM130-SQSTM1 0 | HepG2-TP53BP1-CLTA 0 | HepG2-TUBA1B-RELA 0 | WPMY1-ACTB-RAB5A 0 | WPMY1-CANX-COX4 0 | WPMY1-GM130-SQSTM1 0 | WPMY1-TP53BP1-CLTA 0 | WPMY1-TUBA1B-RELA 0

C#C[C@]1(O)CC[C@H]2[C@@H]3CCC4=CC(=NO)CC[C@@H]4[C@H]3CC[C@@]21CC [norelgestromin]
inactive: A549-ACTB-RAB5A 0 | A549-CANX-COX4 0 | A549-GM130-SQSTM1 0 | A549-TP53BP1-CLTA 0 | A549-TUBA1B-RELA 0 | HepG2-ACTB-RAB5A 0 | HepG2-CANX-COX4 0 | HepG2-GM130-SQSTM1 0 | HepG2-TP53BP1-CLTA 0 | HepG2-TUBA1B-RELA 0 | WPMY1-ACTB-RAB5A 0 | WPMY1-CANX-COX4 0 | WPMY1-GM130-SQSTM1 0 | WPMY1-TP53BP1-CLTA 0 | WPMY1-TUBA1B-RELA 0

Reference: the supplement of paper PMC7411054
